RORgamma inh – blocks mouse ROR gamma transcriptional activity; P51450; Drosophila S2 Gal4-RORgamma UAS-luciferase reporter, 20 h; Potency, µM (titrated, usually from 53.6 µM), inactives show at the top dose activity change, negative = inhibition, hits mostly inhibitors; actives 5.4% (n = 310,000); AID 2551; further: on the % scale 0 is the no-effect control and ±100 the full control effect; nearly all actives have a fitted effect of over 60% in size
Target sequence (P51450 whole entry, looked up, the tested form may be a part): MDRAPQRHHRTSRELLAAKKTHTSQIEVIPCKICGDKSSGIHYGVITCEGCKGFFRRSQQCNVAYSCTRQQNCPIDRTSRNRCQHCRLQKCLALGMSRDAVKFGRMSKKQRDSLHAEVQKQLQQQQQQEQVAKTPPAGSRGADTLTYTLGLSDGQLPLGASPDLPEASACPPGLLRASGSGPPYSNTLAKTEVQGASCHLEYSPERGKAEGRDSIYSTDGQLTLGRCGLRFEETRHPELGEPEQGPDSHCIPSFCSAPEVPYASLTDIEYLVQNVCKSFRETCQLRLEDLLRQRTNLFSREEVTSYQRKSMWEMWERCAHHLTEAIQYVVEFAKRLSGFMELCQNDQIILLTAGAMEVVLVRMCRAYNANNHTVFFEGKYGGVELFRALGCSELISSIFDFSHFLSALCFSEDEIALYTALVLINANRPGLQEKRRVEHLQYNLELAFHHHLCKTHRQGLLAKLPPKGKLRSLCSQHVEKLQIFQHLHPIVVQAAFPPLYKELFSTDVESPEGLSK
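Using a luciferase readout, inhibitors were identified by reduced reporter activity in Drosophila cells coexpressing a copper-inducible Gal4–ROR gamma fusion and UAS-driven Photinus luciferase, incubated 20 hr after 700 uM copper sulfate.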
Integrin act MD – activates integrin-mediated alleviation for muscular dystrophy; AID 624291; alpha7betagal myoblasts, beta-gal FDG fluorescence, 48 h; Potency, µM (doses to about 38.3 µM), for the others: at the top dose activation, hits mostly activators; actives 0.064% (n = 350,000);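 further: 100% = response of the positive control SU9516; nearly all actives have a fitted effect of over 60% in size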
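alpha7betagal+/- myoblasts (passage 13, 250/well) treated 48 h at 37C with compounds at 1:260 dilution of DMSO stock. Lysed, then beta-galactosidase activity read as FDG fluorescence (ex 480/em 540) after 30 min, with pre-read for autofluorescence.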
Mito fusion yeast – inhibitors of mitochondrial division or activators of mitochondrial fusion. S. cerevisiae fusion-defective mutant growth rescue, CellTiterGlo 48 h. Potency, µM (top dose mostly 46.1 µM), for the others: top-dose growth rescue (activation), most hits filed as activators. actives 0.23% (n = 320,000). AID 485298; further: % of control where 0% means no effect; nearly all actives have a fitted effect of over 45% in size
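Temperature-sensitive fusion-defective S. cerevisiae (e.g. fzo1-1, mgm1-5) were grown with compound in YPEG medium (3% ethanol, 3% glycerol) for 48 hours at 37C. Growth rescue was measured as viability by CellTiterGlo luminescence after 10 minutes at ambient.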
Chronic BCR inh – blocks chronic active B-cell receptor signaling | ABC-DLBCL IkBa-CBG/CBR reporter, luminescence ratio, 4 h | Potency, µM (top dose mostly 46.1 µM), for the others: at the highest dose activity change, negative = inhibition, hits mostly inhibitors | actives 0.05% (n = 340,000); active means well fitted inhibition curve with a large enough effect in the signal ratio, with a control signal flat, not every such curve was filed as active; inconclusive means small, poorly fitted or top-dose-only effect, or effect the other way, or a change in a side signal; the % refers to the signal ratio;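 further: plate controls were basal doxycycline-induced cells for no effect and cells given 10 µM MG132 for full effect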
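Concentration-response series (up to 46 uM) were applied to TMD8 dual-reporter cells for 4 h at 37C with doxycycline. Green/red ratio, after filter-overlap correction, defined %Activity; red signal alone was normalised to basal cells and zero luminescence.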
VP16 counter – Gal4-VP16 reporter inhibition counter-screen; AID 2546; Drosophila S2 Gal4-VP16 UAS-luciferase, luminescence, 20 h; Potency, µM (titrated, usually from 53.6 µM), without a hit: at the highest dose activity, negative = inhibition, usual class: inhibitors; actives 3.5% (n = 310,000);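 further: Gal4-VP16 expression switched on by copper sulfate through the metallothionein promoter; on the % scale 0 is the no-effect control and ±100 the full control effect; nearly all actives have a fitted effect of over 50% in size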
uPA surface inh – inhibitors of cell surface uPA generation. AID 540303. cell surface uPA generation assay, qHTS. Potency, µM (doses to about 38.3 µM), for the others: at the top dose activity change, negative = inhibition, most hits filed as inhibitors. actives 0.31% (n = 330,000); active means well fitted inhibition curve with a large enough effect; inconclusive means small, poorly fitted or top-dose-only effect; inactive means no such curve, though single readings can be large or run the other way; tested in mouse RAW 264.7 cells; further: on the % scale 0 is the no-effect control and ±100 the full control effect; nearly all actives have a fitted effect of over 55% in size
Starred values were filed as active, the others as inactive; ? = inconclusive; . = no result given; [ ] = dose if it differs, or a comment. An excerpt weighted towards active compounds, which were near 5.5% of everything screened. Unless noted, the call rests on the fitted dose curve; in most records, active means well fitted curve in the direction sought with a large enough effect; inconclusive means small, poorly fitted or top-dose-only effect, or another doubt; inactive means no such curve, though single readings can be large; an effect the other way counts as inactive or inconclusive. Potency means the concentration at half of the fitted maximal effect.

SMILES	RORgamma inh	Integrin act MD	Mito fusion yeast	Chronic BCR inh	VP16 counter	uPA surface inh
CCCOc1ccc(Cc2c(Cl)nc(SC)nc2OC)cc1	41%	-12%	9%	?	-14%	1%
Nc1nc(SCC(=O)Nc2ccc([N+](=O)[O-])cc2)[nH]c(=O)c1NC(=O)c1ccc(Br)o1	3%	2%	1%	6%	-3%	2%
Cc1ccc(S(=O)(=O)N(C)C)cc1NC(=S)NC(C)CCCC(C)C (stereo unspecified)	18µM*	-41%	-5%	0%	?	8%
Cc1[nH]n(-c2ccccc2)c(=O)c1C=Nc1cnc2ccccc2c1	-41%	-17%	-1%	19%	-10%	0%
CC(C)CC(=O)NC(=S)Nc1ccc(S(=O)(=O)N2CCCC2)cc1	16µM*	0%	3%	-8%	-13%	1%
COc1cccc(C2=Nn3c(nnc3-c3ccccc3OC)SC2)c1	?	.	.	.	5%	.
COc1ccc(NS(=O)(=O)c2cc(NC(=O)c3ccco3)ccc2N2CCCCC2)cc1	?	22%	?	7%	13µM*	-10%
Cc1ccc(-c2nnc(Cc3ccc([N+](=O)[O-])cc3)o2)cc1	0.28µM*	-10%	-23%	?	?	?
Cc1ccc(Sc2c(O)c3ccccc3n(C)c2=O)cc1	-4%	2%	14µM*	1%	-2%	7%
C=CCn1c(=S)[nH]c2sc3c(c2c1=O)CCC3	0.1µM*	-10%	-4%	24%	?	0%
C[C@@H]1OC(OC2C(OC3CC[C@@]4(C)C5CC=C6C7CC(C)(C)CC[C@@]7(C(=O)O)CCC6(C)C5(C)CCC4[C@]3(C)CO)OCC(O)C2O)C(O)C(O)C1O (stereo partly specified)	-34%	.	.	.	-28%	.
Cc1cc(NC(=O)c2ccc(F)cc2F)n(-c2nc3ccccc3[nH]2)n1	1.1µM*	11%[7.66 µM]	0%	3%	1.8µM*	.
CCOC(=O)CN1NC2(CCCCCCC2)NC1=S	4µM*	4%	-2%	0%	-18%	-2%
Cc1ccc(SCCNC(=S)Nc2ccc(C)cc2C)cc1	3.5µM*	-22%	?	0%	7.9µM*	13%
CC(NC(=S)Nc1c(Cl)cccc1OC(F)F)C(C)(C)C (stereo unspecified)	13µM*	-7%	7%	-1%	11µM*	8%
COc1cccc(NC(=O)CN(C)C(=O)CSCC(=O)Nc2ccc(C)cc2)c1	.	0%	-1%	?	.	5%
Cc1nn2c(Nc3ccccc3)c3c(nc2c1-c1ccccc1)CCC3	2.8µM*	4%	-3%	4%	5µM*	3%
COc1ccc(-c2cc(-c3cc(F)ccc3O)[nH]n2)cc1OC	-89%	-7%	13%	?	?	.
CCCCN1C(=O)C(=O)N(CC(=O)Nc2ccc(OC(F)(F)F)cc2)C1=O	.	-19%	.	1%	.	-2%
Cc1ccc(NC(=O)c2cnccn2)c(OC(F)F)c1	13%[0.365 µM]	12%	8%	5%	.	.
CCCc1cc(=O)n(-c2nc3ccccc3s2)[nH]1	?	?	-6%	11%	0%	-2%
CCCCC1CCC(C(=O)OCC(=O)N(CCOC)c2c(N)n(Cc3ccccc3)c(=O)[nH]c2=O)CC1 (stereo unspecified)	.	-5%	-2%	12%	.	14%
O=C(CCCn1nnnc1CN1CCOCC1)N1CCC(c2ccccc2Cl)C1 (stereo unspecified)	2%	-12%	0%	3%	-5%	15%
Cc1ccc2c(c1)COc1c3ccc(C(=O)N[C@@H](C)CO)cc3nn1-2	-43%	30%	-1%	12%	?	4.5µM*
COc1ccc2[nH]c(C)c(-c3csc(N)n3)c2c1	5%	-34%	-2%	-4%	1%	-7%
COc1ccc2c(=O)c(C)c(-c3ccccc3)oc2c1CN(C)C	23%	.	.	.	-3%	.
O=C(c1cc(-c2ccccc2Cl)on1)N1CCCC1	13µM*	-22%	3%	?	?	-10%
COc1ccccc1NC(=O)Cc1csc(NC(=S)Nc2ccc(C)cc2)n1	0.89µM*	-3%	-6%	?	2.8µM*	.
CC1CCN(c2nc3ccc(C(=O)O)cc3s2)CC1	0.89µM*	15%	-21%	?	1.4µM*	-5%

Screens as filed in PubChem BioAssay.
